Assay results from paper PMC5540273 (PLoS ONE, 2017).

tested on: SRPK2; details: concentration: 1 μM, replicates: in singlicate; n = 1
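Note: KINOMEscan kinase panel screen.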

| Compound | %Inh |
| --- | --- |
| CC(=O)Nc1nc2cnc(Nc3cc(NC(=O)c4cccc(CCC#N)c4)ccc3C)nc2s1 | 22% |
| Cc1nnc(-c2ccc3occ(-c4ccc(S(C)=O)cc4)c3c2)[nH]1 (stereo not shown) | 0% |
| Cc1ccc(NC(=O)Nc2cccc(Cl)c2)cc1-c1ccc(C(=O)Nc2ccncc2)cc1 [GSK1398468] | 0% |
| COc1ccc(Nc2nccc(-c3cccc(NC(=O)c4cc5cc(F)ccc5[nH]4)c3)n2)cc1 [GSK1229782] | 18% |
| COc1cccc(-c2cc(-c3c[nH]nc3-c3ccccn3)ccn2)c1 [GW680338] | 8% |
| Fc1cc(Cl)ccc1Nc1ccnc2cc(-c3ccc(CN4CCCCC4)o3)ccc12 [GW560116] | 35% |
| O=C(Nc1ccc2c(c1)OCO2)NC1CCN(c2ccnc(Nc3ccc(F)cc3)n2)C1 (stereo not shown) [GSK1379724] | 0% |
| O=C(Nc1ccccc1)Nc1cccc(Oc2ccc3nccn3n2)c1 | 3% |
| Cn1ccc2ncnc(Oc3ccc(NC(=O)Nc4ccccc4)cc3)c21 | 0% |
| Cc1ccc(-c2cc(-c3c[nH]nc3-c3ccccn3)ccn2)cc1 [GW684088] | 52% |
| O=C(O)COc1ncnc2cc(-c3ccc4[nH]ncc4c3)sc12 | 0% |
| C[C@@H]1CCCCN1c1cc(-c2ccc3c(N)n[nH]c3c2)nc(N)n1 [GSK2258759] | 0% |
| COc1cc(Nc2nccc(N3CCC(NC(=O)Nc4cc(C)ccc4C)C3)n2)cc(OC)c1OC (stereo not shown) [GSK1379762] | 0% |
